S16 viability – S16 Schwann cell cytotoxicity; 43,000 compounds, 0.48% hits; S16 Pmp22-F2sN Schwann cells viability, CellTiter-Glo, 24 h; Potency, µM (titrated, usually from 57.5 µM), most hits filed as cytotoxic; AID 1508642; note: nearly all actives have a fitted effect of over 65% in size
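S16 Schwann cells carrying the Pmp22-F2sN reporter, seeded in 1536-well format, were exposed to library compounds for 24 h at 37C. Viability was read as CellTiter-Glo luminescence after 15 min at room temperature.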
PMP22 txn – modulators of PMP22 gene transcription in S16 Schwann cells; S16 Pmp22-F2sN Schwann cells (luciferase reporters placed in the Pmp22 gene), FLuc/NLuc coincidence luminescence, 24 h; Potency, µM (top dose mostly 57.5 µM), most hits filed as inhibitors; 43,000 compounds, 2% hits; active = clear falling dose curves in both reporters; inconclusive = both reporters move, but less clearly or upward; inactive = either reporter flat; the % is the NLuc reporter signal
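Rat S16 Pmp22-F2sN cells, 500-1,000/well in phenol red-free DMEM + 10% FBS, compound-treated 24 h (37C, 5% CO2). Luminescence: FLuc read, Stop&Glo added, NLuc read.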
p53null 32C tox – p53 null cell cytotoxicity, permissive temperature. Potency, µM (doses to about 46.1 µM), actives largely listed as cytotoxic. 55,000 compounds, 0.62% hits. H1299-neo p53 null cells, ATP luminescence, 24 h, 32C; note: nearly all actives have a fitted effect of over 55% in size
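We seeded p53-null H1299-neo cells, incubated them overnight at 37C, and added compounds across a range up to 46 uM. After 24 hours at 32C, ATP reagent was applied for 20 min at room temperature and luminescence recorded.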
p53null 39C tox – p53 null cell cytotoxicity, nonpermissive temperature; H1299 p53-null (neo) cells, 39C, ATPlite viability, 24 h; Potency, µM (top dose mostly 46.1 µM), actives largely listed as cytotoxic; 55,000 compounds, 0.97% hits; AID 904; note: nearly all actives have a fitted effect of over 50% in size
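Following overnight plating at 37C (600 cells/well), H1299-neo or H1299-p53A138V cells are dosed up to 46 uM. Incubation lasts 24 hr at 39C before ATP detection.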
mTORC1 inh – reduces mTORC1 signaling in Tsc2 and p53 null MEF cells | Tsc2-/- p53-/- MEF, phospho-rpS6 immunofluorescence/PI, 24 h | Potency, µM (highest dose often 38.3 µM), actives largely listed as inhibitors | 44,000 compounds, 0.78% hits; note: nearly all actives have a fitted effect of over 50% in size
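Readout is phospho-S6 Alexa 488 signal normalized to PI per well, reported as % active cells with thresholds set from rapamycin (7.5 nM) and DMSO controls. Cells: Tsc2-/-, p53-/- MEFs, 24 hrs compound at 37 C; PI cell number serves as viability.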
Each line names hits and unclear results; the compound was inactive in the other large screens. An excerpt weighted towards active compounds, which were near 3.2% of everything screened. Unless noted, calls come from the whole dose curve; as a rule, active = well fitted curve in the direction sought with a large enough effect; inconclusive = small, poorly fitted or top-dose-only effect, or another doubt; inactive = no such curve, though single readings can be large; an effect the other way counts as inactive or inconclusive.

COc1ccc(C(=O)NCCn2cc(SCc3c(F)cccc3Cl)c3ccccc32)cc1	PMP22 txn inconclusive (no result: p53null 32C tox, p53null 39C tox)
COc1ccc2c(c1)CC(C(=O)Nc1ccc(OC)cc1OC)CO2 (stereo unspecified)	none
COc1ccc(N(Cc2cccs2)C(=O)c2ccco2)cc1	none
CC(=O)c1cccc(Nc2nc(-c3cccc(C)c3)nc3ccccc23)c1	S16 viability inconclusive, PMP22 txn inconclusive, p53null 32C tox inconclusive, p53null 39C tox 11.2µM, mTORC1 inh inconclusive
C=CCSc1nc2ccccc2n1S(=O)(=O)c1ccc(C)cc1	none (no result: S16 viability, PMP22 txn, mTORC1 inh)
CCOC(=O)c1ccc(Nc2nc3nonc3nc2Nc2cccc(C)c2C)cc1	S16 viability inconclusive, PMP22 txn 10.6µM, p53null 39C tox inconclusive
CCN1C(C(=O)c2ccccc2)=C(OC(=O)c2ccccc2OC)c2ccccc2S1(=O)=O	PMP22 txn inconclusive, p53null 32C tox inconclusive, p53null 39C tox 13µM
COc1ccc(NC(=O)Cn2c(=O)n(Cc3ccc(C(=O)NCc4ccccc4Cl)cc3)c(=O)c3ccccc32)cc1OC	none
COC(=O)c1c(SCC(=O)Nc2ccccc2C(F)(F)F)[nH]c2ccc(Cl)cc2c1=O	p53null 39C tox 6.3µM
CCCCc1ccc(Nc2cc(C)nc(-n3nc(C)cc3C)n2)cc1	S16 viability inconclusive, PMP22 txn 15µM, p53null 39C tox 12.6µM
CN(C)c1ccc(C(=O)Nc2sc(Nc3ccccc3)nc2C(N)=O)cc1	p53null 32C tox inconclusive, p53null 39C tox inconclusive, mTORC1 inh 4.65µM
CC(C)CCNC(=O)c1ccc2c(c1)nc1n2CCCCC1	p53null 32C tox 7.94µM, p53null 39C tox 6.31µM
O=C(NCCc1ccccc1)c1ccc2c(c1)nc1n2CCOC1	p53null 32C tox 7.94µM, p53null 39C tox 10µM
Cc1ccccc1Nc1c(-c2ccc(N3CCOCC3)cc2)nc2ccc(Br)cn12	p53null 32C tox inconclusive, p53null 39C tox 10µM
CC(C)Oc1ccc(CN2CCc3nc(Nc4ccc5c(c4)OCCO5)ncc3C2)cc1	none
CCOc1cc(CNc2ccc(O)cc2)cc(Cl)c1OCc1ccccc1	S16 viability 8.91µM, PMP22 txn inconclusive, p53null 39C tox inconclusive, mTORC1 inh inconclusive
COc1ccc(-c2noc(CSc3nnc(-c4ccncc4)n3-c3ccc(OC)cc3)n2)cc1	S16 viability inconclusive, PMP22 txn 2.4µM
COc1ccc(NC(=O)CCn2c(=O)c3cccn3c3cccnc32)cc1Cl	none
O=C(Nc1nc2nc(-c3ccccc3)cc(=O)n2[nH]1)c1ccc(F)cc1	none
Cc1ccc(-c2nc3ccccc3[nH]2)cc1NC(=O)COc1ccccc1[N+](=O)[O-]	PMP22 txn inconclusive, p53null 32C tox inconclusive, p53null 39C tox inconclusive, mTORC1 inh 2.3µM
CCN(C(=O)c1ccco1)c1nnc(-c2ccc(OC)cc2)s1	p53null 32C tox inconclusive, p53null 39C tox 12.6µM (no result: S16 viability, PMP22 txn, mTORC1 inh)
Cc1ccc(Sc2c(C)nn(C(=O)c3ccc(Cl)cc3)c2C)cc1	none
O=C(CCCc1ccccc1)c1ccc2c(c1)OCCO2	p53null 32C tox 10µM, p53null 39C tox 12.6µM (no result: S16 viability, PMP22 txn, mTORC1 inh)
COc1ccc(-c2cc(C(=O)Nc3cccc(C(C)=O)c3)no2)cc1OC	none (no result: S16 viability, PMP22 txn)
Cc1ccccc1Nc1c(-c2cccc(O)c2)nc2ccc(Br)cn12	none
CSc1ccc(/C=C/c2nc3ccccc3n2S(=O)(=O)c2cccc(Cl)c2)cc1	S16 viability inconclusive, PMP22 txn inconclusive, p53null 32C tox 3.2µM, p53null 39C tox 4µM
O=C(NCCCc1ccccc1)C1CC(=O)N(c2ccc3c(c2)OCCO3)C1 (stereo unspecified)	none (no result: S16 viability, PMP22 txn, mTORC1 inh)
COCc1oc2ccc(NS(=O)(=O)c3ccc(C)cc3)cc2c1C(=O)OC	PMP22 txn 7.13µM, mTORC1 inh inconclusive
CCC(=O)N1CCc2cc(Br)cc(S(=O)(=O)N3CCCC(C(=O)N(C)c4ccc(Br)cc4)C3)c21 (stereo unspecified)	PMP22 txn inconclusive
Cc1c(CNC2CCCCCC2)c(C(=O)O)c(C)n1Cc1cccc(Cl)c1	none
CCOC(=O)c1cccc(NC(=O)c2cc3cc4cc(OC)ccc4nc3s2)c1	PMP22 txn inconclusive
Cc1cc(C)c2c(n1)nn1c(C)c(CCC(=O)NCc3ccccc3Cl)c(C)nc21	none
CCOC(=O)c1ccccc1NC(=O)CSc1cn(CC(=O)N2CCCCCC2)c2ccccc12	PMP22 txn inconclusive
Cc1ccc(NC(=O)Cc2c(C(=O)O)c(C)cn2C)cc1Cl	none
Cc1ccccc1CCNC(=O)c1ccc2c(c1)nc1n2CCC(C)C1 (stereo unspecified)	PMP22 txn inconclusive, p53null 32C tox 10µM, p53null 39C tox inconclusive
Cc1ccc(CCNC(=O)c2ccc3c(c2)nc2n3CCOC2)cc1	none
COc1cc(C(=O)Nc2ccc3oc(-c4ccc(C)c(Br)c4)nc3c2)cc(OC)c1OC	none
CCCN(CCC)C(=O)CSc1c2c(nc3ccc(Cl)cc13)CCCC2	PMP22 txn inconclusive, p53null 39C tox inconclusive
O=S(=O)(c1cccc(Cl)c1)n1c(/C=C/c2ccccc2Cl)nc2ccccc21	S16 viability 13µM, PMP22 txn inconclusive, p53null 32C tox 1.3µM, p53null 39C tox 2.8µM
COc1ccccc1CNC(=O)CCCCn1c(=O)c2ccccc2n(Cc2ccccc2F)c1=O	PMP22 txn inconclusive
CCCCn1c2ccc(F)cc2c2nnc(SCCN(CC)CC)nc21	PMP22 txn 15µM, mTORC1 inh inconclusive
COc1cc(NC(=O)c2cc(-c3ccc(Cl)c(Cl)c3)on2)cc(OC)c1OC	p53null 32C tox inconclusive, p53null 39C tox 25µM (no result: S16 viability, PMP22 txn)
O=c1cc(-c2ccccc2)nc2cc(-c3ccc(F)cc3)[nH]n12	S16 viability 25µM, p53null 32C tox inconclusive, p53null 39C tox inconclusive
CCOc1ccccc1NS(=O)(=O)c1cc(-c2cnc(C3CC3)o2)ccc1C	PMP22 txn inconclusive
Cc1ccc(/C=C/C(=O)Nc2ccccc2C(N)=O)o1	S16 viability inconclusive, p53null 32C tox 13µM, p53null 39C tox 10µM
CC(=O)c1cccc(NS(=O)(=O)c2cc(-c3cnc(C4CC4)o3)ccc2C)c1	S16 viability inconclusive, PMP22 txn 17µM
CCCn1c2ccccc2c2cnn(CC(=O)N3CCN(c4ccccc4)CC3)c(=O)c21	none
Cc1cccc(NC(=O)Cn2c(=O)n(CCc3ccccc3)c(=O)c3ccccc32)c1	PMP22 txn inconclusive

Assay outcomes (PubChem BioAssay)
